# Compound activity from PubChem.
# Shown are actives, neighbours in structure and some others; about 4.1% of the full set was active somewhere.
# ssDAF-12 act – activators of S. stercoralis DAF-12 nuclear receptor | HEK293 ssDAF-12/GRIP1 lit1-tk-luc reporter, luminescence; % of 3 µM dafachronic acid response | activation, % at 6.8 µM | 370,000 compounds, 1% hits | AID 652126;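 active = activation above the mean over all tested compounds plus 3 SD, cut at about 0.9% in these data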;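 note: 0% = DMSO-only wells and 100% = 3 µM delta7-dafachronic acid wells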
# hgDAF-12 ag – agonists of H. glycines DAF-12 nuclear receptor | 370,000 compounds, 1.8% hits | HEK293 GAL4-hgDAF12 UAS-luciferase reporter, agonist luminescence; normalized to butyrate control | activation, % at 6.8 µM;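 active = activation above a cutoff set at the mean of all screened compounds plus 3 SD, cut at about 10% in these data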;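 note: 0% = DMSO wells and 100% = sodium butyrate wells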
# hcDAF12 agonist – H. contortus DAF-12 activation, primary screen; AID 652067; activation, % at 6.8 µM; HEK293 hcDAF-12 lit1-tk-luc reporter, luminescence; 0% DMSO, 100% Δ7-dafachronic acid; 370,000 compounds, 1.4% hits;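 active = activation above the mean of all tested compounds plus 3 SD, cut at about 5.5% in these data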;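 note: 100% = response to 3 µM Δ7-dafachronic acid high control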
# DAX1 inh-1 – inhibitors of human orphan nuclear receptor DAX1 (NR0B1); AID 504766; 340,000 compounds, 0.99% hits; inhibition, % at 6.75 µM; HEK293 Gal4-DAX1 luciferase reporter, luminescence; P51843;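 active = inhibition above the mean over all tested compounds plus 3 SD, cut at about 4.2% in these data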;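 note: 0% = DAX1-transfected cells with DMSO and 100% = empty-vector control cells with DMSO; inhibition shows as a rise in luminescence from relieved DAX1 repression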
# Target sequence (P51843 207-470 limits assumed): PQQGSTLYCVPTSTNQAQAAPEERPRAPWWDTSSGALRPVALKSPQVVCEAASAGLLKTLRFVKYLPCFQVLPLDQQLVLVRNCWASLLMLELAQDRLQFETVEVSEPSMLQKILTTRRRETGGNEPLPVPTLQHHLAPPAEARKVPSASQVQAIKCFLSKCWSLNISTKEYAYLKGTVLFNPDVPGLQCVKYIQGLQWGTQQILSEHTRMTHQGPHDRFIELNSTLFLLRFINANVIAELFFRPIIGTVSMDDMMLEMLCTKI
# DAX1 inh-2 – DAX1 (NR0B1) inhibition, primary screen; HEK293T StAR-luciferase reporter, SF-1/DAX-1 repression relief; inhibition, % at 6.8 µM; 370,000 compounds, 1.1% hits; AID 652010;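 active = inhibition above the mean over all tested compounds plus 3 SD, cut at about 3.6% in these data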;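 note: 0% = DAX-1 cells with DMSO and 100% = cells lacking DAX-1 with DMSO; higher inhibition means more luminescence from relief of DAX-1 repression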
# * marks the source's active call; other numbers are inactive results; / = not tested or not shown.
SMILES,ssDAF-12 act,hgDAF-12 ag,hcDAF12 agonist,DAX1 inh-1,DAX1 inh-2
Cn1c(NCc2cccnc2)nc2cc(-c3cccc(C(F)(F)F)c3)sc2c1=O,-1,-3,-1,/,0
COc1ccc(N/C=C/C(=O)c2ccccc2)cc1,1.0*,12*,5,-3,4.4*
CN(C)C=Nc1ccc(Cl)c(Cl)c1,-1,2,-2,2,0
c1ccc(-c2csc(-c3cccnc3)n2)cc1,-1,11*,3,1,0
CCc1cc(=O)oc2cc(OCC(=O)N3CCC(C(=O)O)CC3)ccc12,-1,7,0,4.6*,-1
N#C[C@@H]1N[C@H](CO)[C@@H]1c1ccccc1,-2,2,-2,/,0
COc1ccc2[nH]c(C(=O)Nc3ccc(C)c(F)c3)cc2c1,0,3,-1,1,0
O=C(Cc1ccc(Br)cc1)Nc1ccc(Cl)cc1,-2,4,0,0,0
CN(Cc1ccccc1)S(=O)(=O)c1cccc(C(=O)OCc2cccc(C(F)(F)F)c2)c1,-1,0,-1,/,-1
COc1ccccc1NC(=O)COc1ccccc1C(=O)c1cnn(-c2ccccc2)c1,0,13*,2,-1,1
CCOc1ccc(/C=C/C(=O)N2CCOCC2)cc1OC,-1,-1,0,0,0
COC(=O)[C@H](C)NC(=O)[C@H](CC(C)C)NC(=O)OC(C)(C)C,-1,-3,0,/,0
COc1ccc(CCNC(=O)COc2ccc3c(C)cc(=O)oc3c2)cc1,-1,4,1,-1,0
Cc1nnc(SCc2cnc(-c3ccc(C(C)C)cc3)s2)n1C,1.5*,12*,6.0*,-3,2
CN(C)CCCNc1nc2cc(-c3ccn[nH]3)sc2c(=O)n1C,-1,1,-1,/,1
COCCNc1nc2cc(-c3ccc(C)cc3)sc2c(=O)n1C,1.0*,12*,3,/,3.8*
COc1cc(C(=O)Nc2nc3ccccc3[nH]2)ccc1OC(F)F,-1,5,-2,1,0
Cc1cc(NS(=O)(=O)c2ccc(NC(=S)NCc3ccccc3)cc2)no1,-1,0,-1,6.5*,0
C/C(=N\NC(=O)c1ccc(CN2CCOCC2)cc1)c1ccc(NC(=O)c2ccccc2)cc1,-1,11*,5,0,3
Cc1cccc(N/C=C/c2onc(C)c2[N+](=O)[O-])c1,1,8,4,2,2
S=C(NCCc1ccccc1)N1CCC2CC1c1cc(-c3ccc4c(c3)OCO4)ccc12 (stereo unspecified),-1,1,0,/,1
COCCOC(=O)N(C)C[C@@H]1OCCCC[C@H](C)Oc2ccc(NC(=O)Nc3ccccc3)cc2C(=O)N([C@@H](C)CO)C[C@H]1C,-1,-1,0,/,/
Cc1cc(C)c2nc(-n3nc(C)cc3N)cc(C)c2c1,0,7,5.7*,1,1
Fc1ccc(-c2nc3ccc(Br)cn3c2Cc2cccc(Cl)c2)cc1,-1,3,0,/,1
Cc1ccc(C2=CC(c3cccs3)n3nnnc3N2)cc1 (stereo unspecified),1.0*,2,4,1,0
SMILES,ssDAF-12 act,hgDAF-12 ag,hcDAF12 agonist,DAX1 inh-1,DAX1 inh-2
C#CCNC(=O)C[C@H]1C[C@@]2(C(=O)OC)C(=C[C@H](COCc3ccccc3)O[C@@H]2C)N(Cc2ccccc2)C1=O,-1,0,0,/,-1
O=C1C(NC(=O)N2c3ccccc3C=Cc3ccccc32)CCCCN1Cc1cccc(Cl)c1 (stereo unspecified),-1,-3,-1,/,-1
CCOC(=O)CSc1nc(Cc2ccccc2)nc2ccccc12,-1,-1,-3,4.3*,0
O=C(CSc1ncnc2c1cnn2-c1ccccc1)Nc1ccccc1,-1,1,1,-1,1
CCOC(=O)C1=CCN(S(=O)(=O)c2ccccc2C)C1c1cccc(C)c1 (stereo unspecified),-1,-2,0,/,-2
Cc1nnc(SCC(=O)N2CCN(C(=O)c3ccco3)CC2)n1C,-1,1,0,4.7*,-1
C=CCc1ccc(OCCCCOc2ccc(C(=O)O)cc2)c(OC)c1,3.8*,2,-2,/,0
CC(=O)c1cc(-c2cc(C(=O)O)cc([N+](=O)[O-])c2)c(=O)n2c1CCC2,-1,1,2,/,0
O=C(NCCc1c[nH]c2ccccc12)c1cc([N+](=O)[O-])cc([N+](=O)[O-])c1,0.9*,-1,5,-1,0
N#Cc1ccc(S(=O)(=O)N2CCCc3nc(-c4ccc(F)cc4)ccc32)cc1,1.7*,0,4,/,0
COc1ccc(C2c3ccc4ccccc4c3Oc3ncn(CCCO)c(=N)c32)cc1OC (stereo unspecified),-1,-2,-3,4.8*,0
Nc1[nH]c2ccccc2c1C(=O)NC1CC1,0,4,2,/,0
O=C1CCN(Cc2ccccc2)CCN1CCSc1ccccc1,0,7,4,1,1
COc1ccc(CCNC(=O)c2ccc(N(C)S(=O)(=O)c3ccc(C)cc3)cc2)cc1,-1,-3,-2,-1,-1
S=c1[nH]nc(-c2ccncc2)n1/N=C/C(Cl)=C\c1ccccc1,-1,12*,1,0,1
COc1ccccc1CN(C)C[C@@H]1OCc2cnnn2CCCC(=O)N([C@H](C)CO)C[C@H]1C,0,-1,1,4.2*,1
COc1ccc(/C=C2/SC(=S)N(Cc3ccccc3)C2=O)cc1O,-1,-1,0,-1,0
Cc1ccc(S(=O)(=O)NC(=O)C2(C)CCN2C(=O)c2cccc(F)c2)cc1 (stereo unspecified),-1,3,-1,/,0
CCc1ccc(C(=O)CN2C(=O)NC3(CCCCCC3)C2=O)cc1,-1,5,1,1,4.5*
Cc1ccc(S(=O)(=O)N2C3CCCCC3O[C@H]2CC(=O)c2ccccc2)cc1 (stereo partly specified),-1,2,-1,/,0
CCOC(=O)c1nn(-c2ccc(C)cc2)cc1O,0,10,3,0,3
O[C@H](COc1cccc(C(F)(F)F)c1)CN1CCC(C(O)(c2ccccc2)c2ccccc2)CC1,-1,1,-2,/,-1
O=C(Cn1ccc([N+](=O)[O-])n1)N1CCCCC1,-1,-1,-1,5.5*,0
O=C(O)c1ccc(-c2ccccc2Cl)o1,-1,-3,-1,2,-1
Cc1cc(C)cc(Cn2c3ccc(NC(=O)NCc4ccccc4)cc3c(=O)n2C)c1,-1,-1,-2,/,-1
CCOc1ccccc1-c1n[nH]c(=S)o1,1.0*,3,6.4*,-2,0
